# Assay results published in PubChem BioAssay AID652054 (National Center for Advancing Translational Sciences (NCATS), 2013).
# The campaign covered roughly 360,000 compounds. About 9,100 (2.5%) were called active. Roughly 4% stayed inconclusive and do not appear here. The sample as a whole holds a higher share of actives than the screen did. A number with no mark means an inactive call. Rule as the data show it: active = max response below about -50%; inconclusive = no clear call, values can overlap the other calls; inactive = above that.
# Target: D(3) dopamine receptor (Homo sapiens) (UniProt P35462)
# Assay: qHTS of D3 Dopamine Receptor Antagonist: qHTS
# Conditions: D3R cells, DiscoveRx beta-arrestin luminescence, antagonist mode; hits give low values
# How it was run: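 Cells plated overnight at 1500 cells/well, then exposed to library compounds with dopamine controls for 90 minutes at 37 degrees C. DiscoveRx reagent added for 30–60 minutes at room temperature; luminescence read, quantitative HTS format.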
# % is scaled to controls: 0 for no effect and ±100 for the full control effect.
# D(3) dopamine receptor (Homo sapiens), sequence (P35462 whole entry, looked up): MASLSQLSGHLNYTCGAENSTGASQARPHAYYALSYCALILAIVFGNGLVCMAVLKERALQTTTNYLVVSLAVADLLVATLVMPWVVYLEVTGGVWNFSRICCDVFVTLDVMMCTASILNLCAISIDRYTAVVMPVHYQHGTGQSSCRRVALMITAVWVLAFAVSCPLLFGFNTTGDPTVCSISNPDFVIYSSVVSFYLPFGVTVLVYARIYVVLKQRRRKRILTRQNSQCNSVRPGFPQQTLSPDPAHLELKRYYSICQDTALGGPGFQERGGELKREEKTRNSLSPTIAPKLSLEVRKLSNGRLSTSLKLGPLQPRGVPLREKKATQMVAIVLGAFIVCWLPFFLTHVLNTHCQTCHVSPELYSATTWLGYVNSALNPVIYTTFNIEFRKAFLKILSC
row,SMILES,"max response, negative = inhibition"
1,CCOC(=O)c1c(S(=O)(=O)Nc2cccc(Cl)c2)c(C)n(C)c1C,-8.27%
2,OC[C@@H]1CN(Cc2cccs2)C[C@H](n2cnc3c(NC4CCCC4)ncnc32)O1,18.9%
3,CC(C)(C)CC(=O)Nc1nc(C(N)Cc2ccc(C(F)(F)F)cc2)cs1 (stereo not given),0%
4,Cc1sc2nc(-c3ccccc3F)oc(=O)c2c1C,0%
5,COc1ccc(CN2CCN(Cc3ccc(OC)c(OC)c3OC)CC2)cc1,-14%
6,CCOC(=O)C1(CC2CCCCO2)CCN(Cc2nc(-c3cccs3)oc2C)CC1 (stereo not given),-99% (active)
7,Cc1cccc(N2CCN(C(=O)c3cc4c(=O)[nH]c5ccccc5c4n3C)CC2)c1C,2.48%
8,O=C(NCc1cccnc1)c1cc(C2CCCN(C(=O)CCCc3ccccc3)C2)on1 (stereo not given),33.8%
9,COc1ccc(-c2ccc(CN3C(C(C)C)C(=O)N(Cc4cn(CC5CCCCC5)nn4)CCS3(=O)=O)cc2)cn1 (stereo not given),14.3%
10,COc1cc(C(=O)CCc2ccc3c(c2)OCO3)cc(OC)c1OC,-2.22%
11,OC[C@@H]1CN(Cc2ccc(F)cc2)C[C@H](n2cnc3c(NC4CCCC4)ncnc32)O1,4.42%
12,CCNC(=O)C1(C)CCN(Cc2ccc(C(=O)OCC)o2)C1 (stereo not given),-10.7%
13,Cn1c(CC(=O)NNC(=O)c2ccccc2F)nc2ccccc21,5.88%
14,O=c1c2c3c(sc2n(CCN2CCCC2)c(=O)n1Cc1ccccc1)CCCCC3,-21.9%
15,CCCNC(=O)C1(C)CCN1C(=O)C1(c2ccccc2)CC1 (stereo not given),-7.67%
16,Cc1csc(=O)n1CCC(=O)OCC(=O)Nc1ccc(N2CCOCC2)cc1,-0.664%
17,Cc1ccc(S(=O)(=O)N2C[C@@H](C)[C@]3(C2)[C@H](O)[C@H](OC(=O)NCc2ccccc2)C[C@H]2C(=O)N(c4ccccc4)C(=O)[C@H]23)cc1,18.6%
18,CC1(Oc2ccc(Cl)cc2)CCN(Cc2csc3ccccc23)C1 (stereo not given),-85.5% (active)
19,COC(=O)c1ccc2c(c1)S(=O)(=O)NC2C (stereo not given),18.4%
20,COc1ccc(CN2C3CCCC2CC(NC(=O)c2cccc(F)c2)C3)cc1 (stereo not given),-88.5% (active)
21,COc1ccc(NC(=O)C(c2ccncc2)n2c(=O)c(-c3cc4ccccc4[nH]3)nc3ccccc32)cc1 (stereo not given),12.2%
22,O=C(CCCC(=O)N1CCN(c2cccc(Cl)c2)CC1)c1ccccc1,11.7%
23,CCCCCCN1C[C@@H](O)[C@H](n2cc(COC(=O)c3ccccc3)nn2)C[C@@H]1c1ccc(Cl)cc1,3.45%

row,SMILES,"max response, negative = inhibition"
1,CCC(c1nnnn1-c1ccc2c(c1)OCCO2)N1CCN(c2ccc(C(F)(F)F)cn2)CC1 (stereo not given),4.77%
2,Nc1nc2c(ncn2[C@@H]2O[C@H](CNS(=O)(=O)N3CCc4ccccc4C3)[C@@H](O)[C@H]2O)c(=O)[nH]1,4.77%
3,CCOC(=O)C1=CC[C@@H](c2ccccc2)N(S(=O)(=O)c2ccc(C)cc2)[C@H]1c1ccc(CC)cc1,4.64%
4,Cc1cc(Cl)ccc1-c1nc(NCCN(C)C)nc2ccsc12,-28.3%
5,FC(F)(F)c1ccccc1Cc1c(-c2ccccc2)nc2c3ccccc3ccn12,-14.4%
6,Cc1sc2ccccc2c1CNC[C@H]1O[C@@H](n2ccc(=O)[nH]c2=O)[C@H](O)[C@@H]1O,23.7%
7,O=C(NC(=O)N1CCOCC1)c1ccccc1,160%
8,COc1ccc(CC(N)c2csc(NC(=O)Nc3ccc(C(C)C)cc3)n2)cc1 (stereo not given),-12.1%
9,CCOc1ccc(CN2CCN(CCCc3ccccc3)C(CCO)C2)cc1 (stereo not given),-25.6%
10,CC1(C(=O)NCc2ccccc2)CSCC(=O)N1CCCN1CCOCC1 (stereo not given),2.3%
11,COc1ccc(NC(=O)N2CCC(Cc3ccccc3)CC2)cc1,-18%
12,O=C1C(Sc2cccc(F)c2)=C[C@@]2(O)CC[C@@H](O)[C@]1(Sc1cccc(F)c1)[C@H]2O,4.49%
13,COc1cc(CNCCN(C)C)ccc1OCc1c(F)cccc1Cl,-51.3% (active)
14,Cc1ccc(S(=O)(=O)N[C@H]2CCC[C@@H]2O)cc1,-12.4%
15,Cc1ccc(NC(=O)COC(=O)CN2CCSC2=O)cc1F,37.5%
16,Cc1cccc(NC(=O)COc2ccc(Br)cc2C)n1,2.17%
17,COc1ccc(NC(=O)C2(C)Cc3c(-c4ccc(C(N)=O)cc4)ccnc3O2)cc1 (stereo not given),-3.64%
18,Cc1cc(=O)[nH]c(SCC(N)=O)c1C#N,-50.3% (active)
19,COc1ccc(C(CNC(=O)COc2ccc([N+](=O)[O-])cc2)N2CCCCC2)cc1 (stereo not given),-74.5% (active)
20,Cc1c(C(=O)Nc2ccccc2Cl)oc2ccc(S(=O)(=O)N3CCC4(CC3)OCCO4)cc12,22.3%
21,COC(=O)c1sc(NC(=S)NC(=O)c2ccc(C)cc2)nc1C,2.14%
22,Fc1cccc(Cc2c(-c3cccc(Cl)c3)nc3ccc(Br)cn23)c1,12.6%
